# CR mimetic SO: yeast age-related superoxide inhibition as caloric restriction mimetic; 330,000 tested, 0.18% active; AID 2690; S. cerevisiae aged cells, superoxide DHE fluorescence; stronger effect = lower value; superoxide response (% of plate mean), % at 10 µM;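 active = superoxide response under a set limit, about three screen SD below normal, cut at about 65% in these data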;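 note: yeast aged for seven days with compound at 30 °C before DHE staining; 100% = average MFI of all compound-treated wells on the plate with controls excluded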
# HDAC3 inh: human HDAC3 inhibition. O15379. recombinant HDAC3, fluorogenic peptide/trypsin coupled, fluorescence. AID 2718. 320,000 tested, 0.15% active. inhibition, % at 8.3 µM; in the data active = inhibition above about 26%, passing the limit was not always enough; inconclusive = no clear call, values can overlap the other calls
# Target sequence (O15379 whole entry, looked up): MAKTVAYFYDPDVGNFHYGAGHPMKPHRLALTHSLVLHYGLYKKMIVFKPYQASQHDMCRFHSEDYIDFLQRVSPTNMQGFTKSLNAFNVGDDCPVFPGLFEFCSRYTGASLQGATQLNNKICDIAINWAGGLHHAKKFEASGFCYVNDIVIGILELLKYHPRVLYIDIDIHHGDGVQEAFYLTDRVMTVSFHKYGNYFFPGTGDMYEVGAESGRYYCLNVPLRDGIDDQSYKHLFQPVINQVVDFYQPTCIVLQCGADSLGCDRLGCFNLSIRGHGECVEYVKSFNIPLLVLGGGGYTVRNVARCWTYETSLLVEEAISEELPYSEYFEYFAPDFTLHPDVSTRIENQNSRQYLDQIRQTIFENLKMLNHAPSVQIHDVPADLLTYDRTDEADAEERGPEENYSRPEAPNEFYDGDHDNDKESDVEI
# LANA-H2A inh: blocks KSHV LANA binding to histone H2A/H2B. Q9QR71. cell-free LANA-H2A/H2B peptide, fluorescence polarization. inhibition, % (no concentration beside the values). 320,000 tested, 0.6% active. AID 2629; in the data active = inhibition mostly above about 10%, no sharp cut-off; inactive = mostly below about 6.7%
# HIF activator: HIF pathway transcriptional activation. U2OS HRE-luciferase reporter, luminescence; normalized: DMSO 0%, desferrioxamine 100%. activation, % at 7.5 µM (by protocol). 300,000 tested, 0.32% active. AID 1910;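 active = mean activation of at least 10% of the iron chelator positive control signal, with at least half of replicates also reaching 10%; inconclusive = mean and replicate majority disagree about reaching 10%; inactive = mean and most replicates under 10%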
# * marks the source's active call; other numbers are inactive results; ? = inconclusive; . = no result given; + = active, no number; ! = a repeat was not active. This is a sample that favours compounds with a hit; in the whole collection about 1.2% have one here.
SMILES,CR mimetic SO,HDAC3 inh,LANA-H2A inh,HIF activator
CCOC(=O)[C@@H]1[C@H]2COc3ccc(Br)cc3[C@@H]2N2C(=O)N(c3ccc(C(F)(F)F)cc3)C(=O)[C@@]12C,97,3,-2,0
CC(=O)Nc1ccc(OCC(=O)c2cc(C)ccc2C)cc1,97,-3,19*,0
O=C(COc1ccccc1)NCC(=O)N/N=C/c1cccs1,93,-1,55*,-1
Cc1ccc[n+](-c2nc([O-])sc2C=O)c1,108,-3,29*,.
CCc1cc(C(=O)N/N=C/c2ccc(O)cc2O)c2ccccc2n1,118,0,3,29*
Cc1ccc(OCCN2C(=O)C(=O)c3cccc(C)c32)cc1,111,-7,-5,0
O=C(CN1CCCC1)N/N=C/c1c(O)ccc2ccccc12,100,-2,-4,28*
Cc1cc(C)c(S(=O)(=O)n2c([N+](=O)[O-])cnc2C)cc1C,76,-1,-3,0
Nc1cc(OC(=O)c2cccs2)nn1S(=O)(=O)c1ccc(F)cc1,90,70*,0,0
CN(CC(=O)Nc1ccc(F)cc1)S(=O)(=O)c1ccc2c(c1)c(=O)n(C)c(=O)n2C,77,-6,5,-1
NNc1ncnc2c1cnn2-c1ccccc1,104,6,26*,1
Nc1ccccc1C(=O)NNC1=C(C(=O)C(F)(F)F)CCC1,100,46*,0,4
Cc1[nH]n(C)c(=O)c1C(=O)c1c(-c2ccccc2Cl)noc1C,65*,-5,-2,1
C[C@H](CO)N1C[C@H](C)[C@@H](CN(C)S(=O)(=O)c2cccs2)Oc2c(NS(=O)(=O)c3ccc(F)cc3)cccc2C1=O,82,6,-2,.
CC(C)NC(=O)N(C)C[C@H]1Oc2ccc(NC(=O)NC3CCCCC3)cc2C(=O)N([C@H](C)CO)C[C@@H]1C,119,-3,6,.
Cc1cc(C)c2c(N)c(C(=O)Nc3ccccc3Br)sc2n1,102,-2,1,-18
COc1cccc(C(=O)NC2CC3CCCC(C2)N3CC(=O)Nc2ccc(N(C)C)cc2)c1 (stereo unspecified),124,3,27*,0
Cc1ccc(C(=O)Oc2oc(-c3ccccc3)nc2C=Nc2ccc(N(C)C)cc2)cc1,72,-10,-23,1
COc1ccc(C(=O)C2CCCN(C(=O)c3cc(C(C)C)no3)C2)cc1F (stereo unspecified),100,12,-2,0
COc1cc(CNCCc2ccccc2)ccc1OCC(N)=O,95,-6,20*,-1
Cc1noc(C)c1CSc1nc2sc(C)c(C)c2c(=O)n1-c1ccccc1,102,-3,-1,0
CN(c1ccc(OCC(=O)Nc2cc(Cl)ccc2C(=O)O)cc1)S(=O)(=O)c1ccc(F)cc1,59*,0,-4,.
CC(C)(C)c1nnc(SCC(=O)Nc2ccc(N3CCCCC3)cc2)n1N,126,4,+,.
Cn1c(C(=O)NN)cc2cc(OCc3ccccc3)ccc21,95,0,-3,0
Cc1nc(SCC(=O)N2CCNC2=O)c2ccccc2n1,94,3,21*,.
SMILES,CR mimetic SO,HDAC3 inh,LANA-H2A inh,HIF activator
COc1cccc(CNC(=O)CC(NC(=O)c2ccccc2)c2ccccc2)c1 (stereo unspecified),86,4,32*,0
O=C(COC(=O)CCN=C1NS(=O)(=O)c2ccccc21)NNC(=O)c1ccc(Cl)cc1,86,1,1,.
O=C(COC(=O)c1ncc(Cl)c(Cl)c1Cl)NC1CCCCCC1,83,2,7,-12
COc1cc([N+](=O)[O-])ccc1NC(=O)NCc1ccco1,99,1,2,0
COc1ccc(CNC(=O)COC(=O)[C@H](Cc2ccccc2)NC(=O)c2cccs2)cc1,101,12,9,.
COc1cccc(C(=O)Nc2ccc(NC(C)=O)cc2)c1,105,-4,41*,3
O=C(NCC1CCCO1)c1cc2ccccc2oc1=O (stereo unspecified),143,-7,-1,1
CC(NC(=O)CCC(=O)N1CCCCCC1)c1ccccc1 (stereo unspecified),103,-1,14*,-12
COc1ccc2[nH]c3c(c2c1)CCNC3C1CC=C(C)CC1 (stereo unspecified),97,1,-10,2
Cc1cccc(C)c1NC(=O)c1cn(-c2ccccc2)nc1-c1ccccc1,99,3,-1,0
Cc1cccc(/C=N/NC(=O)CN2CCCCCCC2)c1,100,2,-3,0
C[c-]1[c-](C)[c-](C)[c-](C)[c-]1C.[Fe].c1cc2nccc(N3CCCC3)[c-]2c1 (stereo unspecified),122,29*!,-1,-6
Cn1c(=O)c2c(SCC(=O)N3CCOCC3)nc(-c3ccccc3Cl)nc2n(C)c1=O,94,-2,5,0
c1ccc(Nc2nnc(-c3cccnc3)s2)cc1,113,-1,2,-9
CCCNC(=O)C(Cc1ccc(Br)cc1)NC(=O)c1ccc(C#N)cc1 (stereo unspecified),96,-2,2,.
CCc1ccc(C(=O)COC(=O)c2cccs2)cc1,121,2,-3,1
Cc1ccc([N+](=O)[O-])cc1S(=O)(=O)Nc1ccc(C(=O)N2CCN(C(=O)c3ccco3)CC2)cc1,91,4,16*,.
Cc1ccc(Nc2c(-c3ccccn3)nc3ccc(C)cn23)cc1,93,1,2,122*
O=C(CC1SC(N2CCCCC2)=NC1=O)Nc1ccc(C(=O)NCc2ccccc2)cc1 (stereo unspecified),89,7,1,.
O=C(c1cccc(C(F)(F)F)c1)C1CCCN(C(=O)Cn2cncn2)C1 (stereo unspecified),91,3,2,11*
O=C(COC(=O)c1ccc2ncsc2c1)Nc1cc([N+](=O)[O-])ccc1Cl,93,-7,1,.
O=C(CNCc1ccc(Cl)cc1)Nc1ccc(C(=O)N2CCCCCC2)cc1,106,0,3,0
Cc1ccc(NC(=O)CN(C)C(=O)CCSc2ccc(F)cc2)cc1,100,1,18*,.
O=S(=O)(c1ccc(=S)[nH]c1)N1CCOCC1,97,4,1,.
O=c1c2ccccc2nc(N/N=C/c2c(O)ccc3ccccc23)n1O,117,12,2,15*
SMILES,CR mimetic SO,HDAC3 inh,LANA-H2A inh,HIF activator
C=CCC[C@@H](Cc1ccc(F)cc1)C(=O)OC[C@@H](NC(=O)[C@@H](CC=C)CC(=O)N(CCO)Cc1ccccc1)c1ccccc1,92,38*,3,.
CCOC(=O)Cc1nn(C)c(=O)c2ccccc12,85,-5,1,0
COc1ccc(C(=O)/C=C/C(=O)N(CC(=O)NC2CCCCC2)CC2CCCO2)c(O)c1 (stereo unspecified),110,0,1,16*
COC(=O)c1c(=O)n(O)c2ccc(OC)cc2[n+]1[O-],93,2,55*,0
O=C(c1ccco1)N1N=C(c2ccco2)CC1c1ccc(Cl)cc1Cl (stereo unspecified),88,0,+,.
COC(=O)c1ccc(OC(=O)/C=C/c2ccco2)cc1,95,15,0,-1
CC(C)(Oc1ccc(F)cc1)C(=O)OCC(=O)c1ccc(S(C)(=O)=O)cc1,90,-2,-2,.

# High-throughput results: PubChem, several laboratories
